Results taken from PubChem BioAssay (Tox21).
Results filed as inconclusive are left out. The source made the active and inactive calls. Unless noted, the call rests on the fitted dose curve; in most records, active means well fitted curve in the direction sought with a large enough effect in the repeat runs; inconclusive means weak or mixed curves; inactive means no such curve, though single readings can be large; an effect the other way counts as inactive or inconclusive.

Experiments:
[1] = molecular target: Thyrotropin receptor (Homo sapiens) (UniProt P16473); experiment: qHTS assay to identify small molecule antagonists of the thyroid stimulating hormone receptor (TSHR) signaling pathway (AID 1259385; calls by dose curve; further: nearly all actives have a fitted effect of over 20% in size)
Chain of Thyrotropin receptor (Homo sapiens) (P16473 whole entry, looked up): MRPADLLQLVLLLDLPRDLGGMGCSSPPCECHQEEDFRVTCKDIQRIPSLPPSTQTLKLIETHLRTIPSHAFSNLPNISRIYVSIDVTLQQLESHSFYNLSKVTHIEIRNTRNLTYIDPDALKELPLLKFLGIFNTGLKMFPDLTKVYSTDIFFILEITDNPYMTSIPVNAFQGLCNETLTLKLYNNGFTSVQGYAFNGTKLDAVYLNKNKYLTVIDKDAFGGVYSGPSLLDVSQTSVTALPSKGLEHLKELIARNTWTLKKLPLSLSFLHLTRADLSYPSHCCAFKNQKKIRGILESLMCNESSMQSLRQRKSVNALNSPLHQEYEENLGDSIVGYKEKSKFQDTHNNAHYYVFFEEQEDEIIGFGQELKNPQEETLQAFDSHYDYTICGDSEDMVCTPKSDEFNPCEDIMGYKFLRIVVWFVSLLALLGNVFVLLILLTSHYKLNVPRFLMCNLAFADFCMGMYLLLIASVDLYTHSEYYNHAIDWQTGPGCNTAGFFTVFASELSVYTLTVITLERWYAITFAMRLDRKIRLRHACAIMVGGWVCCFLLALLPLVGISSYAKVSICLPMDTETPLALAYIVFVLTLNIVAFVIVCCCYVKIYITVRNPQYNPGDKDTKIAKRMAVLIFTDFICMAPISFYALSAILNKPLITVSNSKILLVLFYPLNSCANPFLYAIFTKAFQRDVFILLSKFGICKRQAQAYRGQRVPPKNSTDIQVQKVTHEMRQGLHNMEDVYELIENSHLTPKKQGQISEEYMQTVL
Outline: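 TSHR-HEK293 cells were plated and held 18 h at 37C/5% CO2, then given compound plus Ro20-1724 and stimulated with TSH at 1.5 ng/mL final. After 30 min at room temperature, cAMP was detected with cAMP-d2/anti-cAMP-cryptate (1 h) by fluorescence.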

[2] = qHTS assay to identify small molecule agonists of the estrogen receptor alpha (ER-alpha) signaling pathway in the presence of an antagonist - cell viability counter screen (AID 1259386);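 further: series mostly up to about 92 µM; cells exposed to compounds for 22 h at 37 °C before the viability read; nearly all actives have a fitted effect of over 30% in size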
Outline: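 Viability counter screen using VM7Luc4E2 (full-length ER-alpha, four ERE-luciferase). The cells were treated with compounds alongside ICI-182,780 10.0nM for 22hr, and live-cell protease fluorescence was quantified with CellTiter-Fluor.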

[3] = molecular target: Progesterone receptor (Homo sapiens) (UniProt P06401); experiment: qHTS assay to identify small molecule agonists of the progesterone receptor (PR) signaling pathway (AID 1346784; calls by dose curve; further: nearly all actives have a fitted effect of over 30% in size)
Chain of Progesterone receptor (Homo sapiens) (P06401 whole entry, looked up): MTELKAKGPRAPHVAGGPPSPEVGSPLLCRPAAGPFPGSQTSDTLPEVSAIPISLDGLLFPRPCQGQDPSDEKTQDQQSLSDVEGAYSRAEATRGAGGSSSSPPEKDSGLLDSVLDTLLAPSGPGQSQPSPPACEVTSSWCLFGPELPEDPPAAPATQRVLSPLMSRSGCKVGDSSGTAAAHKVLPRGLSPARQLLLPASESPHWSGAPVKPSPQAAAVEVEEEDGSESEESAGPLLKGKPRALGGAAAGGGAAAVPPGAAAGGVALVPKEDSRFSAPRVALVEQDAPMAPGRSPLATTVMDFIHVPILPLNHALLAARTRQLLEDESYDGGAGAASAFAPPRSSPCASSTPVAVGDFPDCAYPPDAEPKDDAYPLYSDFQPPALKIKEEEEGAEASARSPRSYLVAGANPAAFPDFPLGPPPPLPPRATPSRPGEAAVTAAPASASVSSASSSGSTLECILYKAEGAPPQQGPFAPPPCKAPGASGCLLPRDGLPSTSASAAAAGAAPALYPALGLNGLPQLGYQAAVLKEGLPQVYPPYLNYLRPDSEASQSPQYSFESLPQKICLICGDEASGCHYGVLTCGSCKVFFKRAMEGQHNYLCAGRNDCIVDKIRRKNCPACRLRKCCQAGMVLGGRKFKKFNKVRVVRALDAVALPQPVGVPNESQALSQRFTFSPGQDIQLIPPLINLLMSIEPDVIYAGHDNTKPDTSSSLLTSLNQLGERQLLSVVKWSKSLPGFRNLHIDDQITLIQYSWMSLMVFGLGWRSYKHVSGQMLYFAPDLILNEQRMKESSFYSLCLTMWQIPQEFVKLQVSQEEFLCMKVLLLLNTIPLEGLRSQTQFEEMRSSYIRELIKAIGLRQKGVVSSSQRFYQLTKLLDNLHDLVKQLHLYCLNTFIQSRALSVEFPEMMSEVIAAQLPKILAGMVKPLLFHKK
Outline: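 Fluorescence from LiveBLAzer B/G FRET substrate cleavage (2 hr, RT) reported PR activation in PR-UAS-bla HEK 293T cells treated 16 hr at 37C/5% CO2 with compounds; medium contained 2% charcoal-stripped FBS.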

[4] = molecular target: Progesterone receptor (Homo sapiens) (UniProt P06401); experiment: qHTS assay to identify small molecule antagonists of the progesterone receptor (PR) signaling pathway (AID 1346795; active means well fitted inhibition curve with a large enough effect in the signal ratio in the repeat runs, not every such curve was filed as active; the % refers to the signal ratio)
Outline: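 Fluorescence intensity measured 2 hr after adding beta-lactamase FRET substrate to PR-UAS-bla HEK293T cells that had been co-treated 16 hr with compound and 1 nM R5020 (final concentration) in 2% charcoal-stripped FBS.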

[5] = qHTS assay to identify small molecule antagonists of the progesterone receptor (PR) signaling pathway - cell viability counter screen (AID 1346798); further: series mostly up to about 92 µM; nearly all actives have a fitted effect of over 50% in size
Outline: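 CellTiter-Glo luminescence; PR-UAS-bla HEK293T, 3,000 cells/well; compound + R5020, 16 hr, 37C/5% CO2; 30 min RT before read.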

[6] = qHTS assay to identify small molecule agonists of the progesterone receptor (PR) signaling pathway - cell viability counter screen (AID 1346799; calls by dose curve; further: nearly all actives have a fitted effect of over 45% in size)
Outline: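 In parallel with the beta-lactamase readout, cytotoxicity toward PR-UAS-bla HEK293T cells was measured by CellTiter-Glo luminescence following 16 hr compound incubation in 2% charcoal-stripped FBS medium.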

[7] = qHTS assay to identify small molecule antagonists of the TGF-beta/Smad signaling pathway - cell viability counter screen (AID 1346824); further: nearly all actives have a fitted effect of over 50% in size
Outline: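 SBE-bla HEK 293T cells were plated overnight at 37 C, then given compounds in DMSO plus TGF-beta1 (added as 0.25 ng/mL solution) for 5 hr. After the bla read, CellTiter-Glo was added to the same wells and luminescence read after 30 min at room temperature.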

[8] = qHTS assay to identify small molecule agonists of the TGF-beta/Smad signaling pathway - cell viability counter screen (AID 1346829); further: top concentration of the series differs between compounds; nearly all actives have a fitted effect of over 45% in size
Outline: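 Here the cytotoxicity of library compounds is measured in SBE-bla HEK 293T cells treated for 5 hr, using CellTiter-Glo added to wells already read for the beta-lactamase reporter.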

[9] = qHTS assay to identify small molecule agonists of the TGF-beta/Smad signaling pathway (AID 1346859; active means well fitted activation curve with a large enough effect in the signal ratio in the repeat runs, not every such curve was filed as active; the % refers to the signal ratio; further: series mostly up to about 77 µM)
Outline: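 After overnight seeding, SBE-bla HEK 293T cells are dosed with compounds in DMSO and kept 5 hr at 37 C, 5% CO2. LiveBLAzer-type FRET substrate is then applied for 2 hr at room temperature.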

[10] = molecular target: Thyrotropin-releasing hormone receptor (Homo sapiens) (UniProt P34981); experiment: qHTS assay to identify small molecule antagonists of the thyrotropin-releasing hormone receptor (TRHR) signaling pathway (AID 1346877; active means well fitted inhibition curve with a large enough effect in the repeat runs, not every such curve was filed as active; further: series mostly up to about 51 µM)
Chain of Thyrotropin-releasing hormone receptor (Homo sapiens) (P34981 whole entry, looked up): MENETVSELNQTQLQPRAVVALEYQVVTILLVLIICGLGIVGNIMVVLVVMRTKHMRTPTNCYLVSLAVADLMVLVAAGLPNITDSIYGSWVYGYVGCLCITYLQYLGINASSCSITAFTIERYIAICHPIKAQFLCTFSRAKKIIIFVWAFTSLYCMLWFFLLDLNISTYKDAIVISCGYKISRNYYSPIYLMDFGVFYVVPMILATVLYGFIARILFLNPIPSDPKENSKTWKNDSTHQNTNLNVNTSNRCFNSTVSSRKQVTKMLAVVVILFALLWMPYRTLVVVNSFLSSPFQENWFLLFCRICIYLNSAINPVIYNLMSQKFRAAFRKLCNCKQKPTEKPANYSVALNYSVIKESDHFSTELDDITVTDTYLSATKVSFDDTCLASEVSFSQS
Outline: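 Following an 18 h incubation at 37 °C and a 2 h calcium dye load, TRHR-HEK293 cells were exposed to compound (5 min, room temperature) and challenged with TRH, 1 nM final.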

[11] = molecular target: Thyrotropin-releasing hormone receptor (Homo sapiens) (UniProt P34981); experiment: qHTS assay to identify small molecule agonists of the thyrotropin-releasing hormone receptor (TRHR) signaling pathway (AID 1346891; calls by dose curve;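 further: HEK293 cells expressing TRHR with calcium dye readout; series mostly up to about 58 µM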)
Outline: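 Compounds were tested as agonists at 15 concentrations, in triplicate, on TRHR-Hek293 cells; calcium-sensitive dye fluorescence was recorded for 3 min following addition.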

[12] = Human pregnane X receptor (PXR) small molecule agonists, qHTS cell viability counter screen (AID 1346977); further: nearly all actives have a fitted effect of over 50% in size
Outline: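 Viability counter screen: CellTiter-Fluor signal in PXR-Luc HepG2 cells, 24hr compound exposure, 37C, 5% CO2.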

[13] = Caspase-3/7 induction in HepG2 cells by small molecules, qHTS assay (AID 1346978); further: nearly all actives have a fitted effect of over 15% in size
Outline: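 Wild-type HepG2 cells (2,000/well) were settled 5 h at 37 C, 5% CO2, then exposed to compounds in DMSO for 17 h. Caspase-3/7 activity was read by luminescence 30 min after adding Caspase-Glo 3/7 reagent at room temperature.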

[14] = Caspase-3/7 induction in CHO-K1 cells by small molecules, qHTS cell viability counter screen (AID 1346979); further: nearly all actives have a fitted effect of over 35% in size
Outline: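 Viability readout by fluorescence (CellTiter-Fluor) on wild-type CHO-K1 cells exposed for 16hr at 37C and 5% CO2 to compounds delivered in DMSO; reagent incubated 1hr before reading.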

[15] = Caspase-3/7 induction in CHO-K1 cells by small molecules, qHTS assay (AID 1346980); further: nearly all actives have a fitted effect of over 15% in size
Outline: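 Wild-type cells were seeded at 1,500 per well and settled 5 hr at 37 C, 5% CO2, then exposed to DMSO-dissolved compounds for 17 hr. Caspase-Glo 3/7 reagent was added, and luminescence was read after 30min at room temperature.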

[16] = Caspase-3/7 induction in HepG2 cells by small molecules, qHTS cell viability counter screen (AID 1346981); further: series mostly up to about 92 µM; nearly all actives have a fitted effect of over 30% in size
Outline: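 Viability determined by CellTiter-Fluor fluorescence in HepG2 wells also used for the luminescent Caspase-Glo 3/7 read. Compounds were present for 16 hr at 37 C, 5% CO2 before reagent addition.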

[17] = molecular target: Nuclear receptor subfamily 1 group I member 2 (Homo sapiens) (UniProt O75469); experiment: Human pregnane X receptor (PXR) small molecule agonists, qHTS assay (AID 1346982); further: nearly all actives have a fitted effect of over 35% in size
Chain of Nuclear receptor subfamily 1 group I member 2 (Homo sapiens) (O75469 whole entry, looked up): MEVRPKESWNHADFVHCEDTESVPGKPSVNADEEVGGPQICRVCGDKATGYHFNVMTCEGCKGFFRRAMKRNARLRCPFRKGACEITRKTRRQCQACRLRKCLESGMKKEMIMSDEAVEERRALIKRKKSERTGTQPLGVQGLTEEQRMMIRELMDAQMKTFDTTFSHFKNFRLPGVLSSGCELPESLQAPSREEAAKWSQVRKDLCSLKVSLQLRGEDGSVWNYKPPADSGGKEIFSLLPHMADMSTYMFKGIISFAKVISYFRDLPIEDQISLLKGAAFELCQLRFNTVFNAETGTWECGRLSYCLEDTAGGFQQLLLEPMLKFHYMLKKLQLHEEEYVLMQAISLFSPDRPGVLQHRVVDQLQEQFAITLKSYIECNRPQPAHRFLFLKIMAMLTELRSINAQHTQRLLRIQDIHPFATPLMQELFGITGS
Outline: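 Compound-induced hPXR transactivation of a CYP3A4 luciferase reporter was scored in HepG2 PXR-Luc cells over 24 hr at 37 C, 5% CO2, by luminescence.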

[18] = molecular target: Cytochrome P450 2D6 (Homo sapiens) (UniProt P10635); experiment: Cytochrome P450 Family 2 Subfamily D Member 6 (CYP2D6) small molecule antagonists: luciferase reporter qHTS assay (AID 1671196); further: series mostly up to about 120 µM; nearly all actives have a fitted effect of over 50% in size
Chain of Cytochrome P450 2D6 (Homo sapiens) (P10635 whole entry, looked up): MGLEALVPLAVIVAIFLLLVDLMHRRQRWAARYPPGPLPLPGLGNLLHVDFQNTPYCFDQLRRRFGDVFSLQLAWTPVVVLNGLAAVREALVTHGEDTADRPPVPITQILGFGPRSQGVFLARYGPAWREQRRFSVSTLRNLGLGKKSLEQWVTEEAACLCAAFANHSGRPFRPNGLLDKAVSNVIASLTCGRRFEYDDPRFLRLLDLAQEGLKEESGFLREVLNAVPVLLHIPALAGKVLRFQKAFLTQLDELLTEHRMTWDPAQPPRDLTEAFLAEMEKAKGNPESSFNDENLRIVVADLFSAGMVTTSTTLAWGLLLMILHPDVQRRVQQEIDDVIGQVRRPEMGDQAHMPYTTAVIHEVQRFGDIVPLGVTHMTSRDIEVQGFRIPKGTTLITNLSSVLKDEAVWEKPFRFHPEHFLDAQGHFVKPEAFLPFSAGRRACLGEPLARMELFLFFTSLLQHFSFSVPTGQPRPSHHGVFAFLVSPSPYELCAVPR
Outline: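 Each well received CYP2D6 with its proluciferin substrate and chemical, sat 10 min, then got NADPH regeneration solution for 1 h at room temperature. Luminescence in RLU served as the activity measure.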

[19] = molecular target: Nuclear receptor subfamily 1 group I member 2 (Rattus norvegicus) (UniProt Q9R1A7); experiment: Rat pregnane X receptor (rPXR) activation by small molecules, qHTS assay (AID 1346983); details: rPXR luciferase reporter cells, One-Glo luminescence, 24 h; max activation: hits give high values; further: nearly all actives have a fitted effect of over 20% in size
Chain of Nuclear receptor subfamily 1 group I member 2 (Rattus norvegicus) (Q9R1A7 whole entry, looked up): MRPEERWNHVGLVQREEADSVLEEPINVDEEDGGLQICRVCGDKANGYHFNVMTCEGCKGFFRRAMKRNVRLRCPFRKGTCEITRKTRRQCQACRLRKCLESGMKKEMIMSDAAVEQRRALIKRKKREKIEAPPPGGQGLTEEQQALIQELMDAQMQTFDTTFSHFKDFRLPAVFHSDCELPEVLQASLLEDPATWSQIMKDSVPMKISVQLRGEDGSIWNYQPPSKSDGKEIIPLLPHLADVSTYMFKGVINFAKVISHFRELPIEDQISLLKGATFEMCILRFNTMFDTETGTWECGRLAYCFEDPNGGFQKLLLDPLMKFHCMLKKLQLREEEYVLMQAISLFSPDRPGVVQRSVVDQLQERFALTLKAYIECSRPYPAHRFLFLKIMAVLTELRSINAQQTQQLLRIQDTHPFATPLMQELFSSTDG
Outline: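 Cell-based rPXR luciferase reporter assay, 2,000 cells per well, rested 5hr at 37 C before compound addition in DMSO, then 24 hr at 37 C. One-Glo reagent was added and luminescence read after 30 min at room temperature.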

[20] = molecular target: Nuclear receptor subfamily 1 group I member 2 (Homo sapiens) (UniProt O75469); experiment: CYP3A4 induction through human pregnane X receptor (PXR) by small molecules, qHTS assay (AID 1346984); further: nearly all actives have a fitted effect of over 40% in size
Outline: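 Readings come from a luciferase reporter: DPX-2 cells, which are HepG2 cotransfected with PXR and a CYP3A4-promoter construct, were exposed to test compounds for 24 h at 37C before One-Glo detection.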
On the % scale 0 is the no-effect control and ±100 the full control effect.

CC(C)C(=O)OCCOc1ccccc1
inactive: Potency [1] | Potency [2] | Potency [3] | Potency [4] | Potency [5] | Potency [6] | outcome [7] | Potency [8] | Potency [9] | outcome [10] | outcome [11] | Potency [12] | Potency [13] | Potency [14] | outcome [15] | Potency [16] | Potency [17] | Potency [18]

CC1C(C)(C)C2=C(C(=O)CCC2)C1(C)C (stereo not given)
inactive: Potency [1] | Potency [2] | Potency [3] | Potency [4] | Potency [5] | Potency [6] | outcome [7] | Potency [8] | Potency [9] | outcome [10] | outcome [11] | Potency [12] | Potency [13] | Potency [14] | Potency [16] | Potency [17] | Potency [18]

O=C(O)c1ccc(O)cc1O
inactive: Potency [1] | Potency [2] | Potency [3] | Potency [4] | Potency [5] | Potency [6] | outcome [7] | Potency [8] | Potency [9] | outcome [10] | outcome [11] | Potency [12] | Potency [13] | Potency [14] | outcome [15] | Potency [16] | Potency [17] | Potency [18]

CC(C)(C(=O)c1cccnc1)c1cccnc1
inactive: Potency [1] | Potency [2] | Potency [3] | Potency [4] | Potency [5] | Potency [6] | outcome [7] | Potency [8] | Potency [9] | outcome [10] | outcome [11] | Potency [12] | Potency [13] | outcome [15] | Potency [16] | Potency [17] | max activation [19] -1.51% | Potency [20]

CC(C)COC(=O)COc1cc(Cl)c(Cl)cc1Cl
inactive: Potency [1] | Potency [2] | Potency [3] | Potency [4] | Potency [5] | Potency [6] | outcome [7] | Potency [8] | Potency [9] | outcome [10] | outcome [11] | Potency [12] | Potency [13] | Potency [14] | Potency [16]

CCCCCCCCCCCCCCCC(=O)OCC
inactive: Potency [1] | Potency [2] | Potency [3] | Potency [4] | Potency [5] | Potency [6] | outcome [7] | Potency [8] | Potency [9] | outcome [10] | outcome [11] | Potency [13] | Potency [14] | outcome [15] | Potency [16] | Potency [17] | Potency [18]

O=C(O)/C=C/c1ccc(O)c(O)c1
inactive: Potency [1] | Potency [2] | Potency [3] | Potency [4] | Potency [5] | Potency [6] | outcome [7] | Potency [8] | Potency [9] | outcome [10] | outcome [11] | Potency [12] | Potency [13] | Potency [14] | Potency [16] | Potency [17] | Potency [18]
